Experiments:
Assay in all cases: log2 ratio of Biotin-Ahx-Ub-VS probe labelling (fragment/DMSO); higher = less target engagement (more negative = stronger competition), active = hit call of the paper (q ≤ 0.05, log2 ratio ≤ -1)
Details in all cases: compound concentration: 200 uM; treatment time: 3 h
[1] = target: T1, OTUD6B (UniProt Q8N6M0)
T1 sequence (whole entry): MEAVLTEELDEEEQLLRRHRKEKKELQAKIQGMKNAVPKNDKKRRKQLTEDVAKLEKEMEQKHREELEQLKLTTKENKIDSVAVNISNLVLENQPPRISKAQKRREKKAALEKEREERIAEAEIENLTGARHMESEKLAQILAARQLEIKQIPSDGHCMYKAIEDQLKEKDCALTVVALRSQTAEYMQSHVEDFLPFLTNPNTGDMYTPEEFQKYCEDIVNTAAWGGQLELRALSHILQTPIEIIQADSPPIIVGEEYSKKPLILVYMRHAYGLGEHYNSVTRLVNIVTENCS
How it was run: (§1)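 Global-median-normalised Spectronaut label-free quantities were compared by unpaired t-test, and values are average log2 ratios of fragment over vehicle. Only proteins with ≥2 unique peptides were used. HEK293T lysate (495 µg per sample) was treated in triplicate with fragment at 200 µM or vehicle for 3 h and then with Biotin-Ahx-Ub-VS at 0.5 µM final for 1 h. Labelled DUBs were then NeutrAvidin-enriched, digested with LysC and trypsin, and run by diaPASEF LC-MS/MS.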

[2] = target: T2, OTUD7B (UniProt Q6GQQ9)
T2 sequence (whole entry): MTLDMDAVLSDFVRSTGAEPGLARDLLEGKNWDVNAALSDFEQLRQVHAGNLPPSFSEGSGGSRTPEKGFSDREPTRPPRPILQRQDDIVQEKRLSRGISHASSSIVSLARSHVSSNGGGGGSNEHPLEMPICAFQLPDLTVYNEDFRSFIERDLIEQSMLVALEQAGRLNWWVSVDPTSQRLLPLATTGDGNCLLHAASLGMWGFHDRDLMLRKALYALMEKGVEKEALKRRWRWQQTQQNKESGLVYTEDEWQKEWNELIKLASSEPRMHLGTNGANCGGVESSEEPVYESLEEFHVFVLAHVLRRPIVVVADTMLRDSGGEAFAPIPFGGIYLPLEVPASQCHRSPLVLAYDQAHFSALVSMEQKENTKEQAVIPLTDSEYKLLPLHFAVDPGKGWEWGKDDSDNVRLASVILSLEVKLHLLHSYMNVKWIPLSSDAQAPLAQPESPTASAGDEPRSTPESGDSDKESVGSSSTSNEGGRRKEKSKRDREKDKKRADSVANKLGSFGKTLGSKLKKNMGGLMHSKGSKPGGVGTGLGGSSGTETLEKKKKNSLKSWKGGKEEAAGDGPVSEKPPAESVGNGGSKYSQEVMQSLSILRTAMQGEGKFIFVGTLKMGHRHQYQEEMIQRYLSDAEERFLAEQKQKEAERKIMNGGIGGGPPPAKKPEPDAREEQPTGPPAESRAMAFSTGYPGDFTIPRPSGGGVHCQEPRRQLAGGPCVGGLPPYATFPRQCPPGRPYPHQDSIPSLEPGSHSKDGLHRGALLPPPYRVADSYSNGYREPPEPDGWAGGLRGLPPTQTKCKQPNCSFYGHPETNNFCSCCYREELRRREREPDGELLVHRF
How it was run: as §1

[3] = target: PRPF8 (UniProt Q6P2Q9)
How it was run: as §1

[4] = target: T3, PSMD7 (UniProt P51665)
T3 sequence (whole entry): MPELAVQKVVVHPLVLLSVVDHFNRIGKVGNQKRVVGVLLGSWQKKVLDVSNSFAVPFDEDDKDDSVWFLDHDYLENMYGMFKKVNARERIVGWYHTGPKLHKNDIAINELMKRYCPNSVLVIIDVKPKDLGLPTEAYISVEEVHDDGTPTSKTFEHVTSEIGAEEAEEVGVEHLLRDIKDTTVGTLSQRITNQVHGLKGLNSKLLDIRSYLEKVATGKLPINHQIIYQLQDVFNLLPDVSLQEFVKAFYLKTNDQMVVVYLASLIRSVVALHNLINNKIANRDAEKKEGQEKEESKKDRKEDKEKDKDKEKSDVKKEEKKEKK
How it was run: as §1

[5] = target: UCHL1 (UniProt P09936)
Chain of UCHL1 (P09936 whole entry, looked up): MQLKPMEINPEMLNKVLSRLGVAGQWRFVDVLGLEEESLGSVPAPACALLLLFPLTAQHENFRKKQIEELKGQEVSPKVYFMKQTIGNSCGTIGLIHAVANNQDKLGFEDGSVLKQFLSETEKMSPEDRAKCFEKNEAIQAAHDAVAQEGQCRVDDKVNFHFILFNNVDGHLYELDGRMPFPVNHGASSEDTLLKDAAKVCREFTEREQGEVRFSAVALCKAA
How it was run: as §1

[6] = target: T4, UCHL3 (UniProt P15374)
T4 sequence (whole entry): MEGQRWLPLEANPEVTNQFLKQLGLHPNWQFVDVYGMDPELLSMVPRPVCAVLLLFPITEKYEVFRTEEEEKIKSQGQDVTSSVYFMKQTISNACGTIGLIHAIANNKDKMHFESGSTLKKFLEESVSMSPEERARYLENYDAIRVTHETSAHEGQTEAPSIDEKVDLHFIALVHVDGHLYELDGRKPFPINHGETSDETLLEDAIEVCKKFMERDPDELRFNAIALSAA
How it was run: as §1

[7] = target: T5, UCHL5 (UniProt Q9Y5K5)
T5 sequence (whole entry): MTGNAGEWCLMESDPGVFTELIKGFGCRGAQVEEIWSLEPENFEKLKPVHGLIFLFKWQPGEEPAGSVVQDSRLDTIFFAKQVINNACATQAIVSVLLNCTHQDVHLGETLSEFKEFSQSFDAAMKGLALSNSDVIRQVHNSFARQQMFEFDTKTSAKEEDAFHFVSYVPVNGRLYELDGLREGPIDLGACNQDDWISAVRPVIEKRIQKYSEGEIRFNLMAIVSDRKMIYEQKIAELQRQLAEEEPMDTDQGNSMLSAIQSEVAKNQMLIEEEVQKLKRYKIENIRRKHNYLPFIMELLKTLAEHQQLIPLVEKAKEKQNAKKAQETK
How it was run: as §1

[8] = target: USP10 (UniProt Q14694)
Chain of USP10 (Q14694 whole entry): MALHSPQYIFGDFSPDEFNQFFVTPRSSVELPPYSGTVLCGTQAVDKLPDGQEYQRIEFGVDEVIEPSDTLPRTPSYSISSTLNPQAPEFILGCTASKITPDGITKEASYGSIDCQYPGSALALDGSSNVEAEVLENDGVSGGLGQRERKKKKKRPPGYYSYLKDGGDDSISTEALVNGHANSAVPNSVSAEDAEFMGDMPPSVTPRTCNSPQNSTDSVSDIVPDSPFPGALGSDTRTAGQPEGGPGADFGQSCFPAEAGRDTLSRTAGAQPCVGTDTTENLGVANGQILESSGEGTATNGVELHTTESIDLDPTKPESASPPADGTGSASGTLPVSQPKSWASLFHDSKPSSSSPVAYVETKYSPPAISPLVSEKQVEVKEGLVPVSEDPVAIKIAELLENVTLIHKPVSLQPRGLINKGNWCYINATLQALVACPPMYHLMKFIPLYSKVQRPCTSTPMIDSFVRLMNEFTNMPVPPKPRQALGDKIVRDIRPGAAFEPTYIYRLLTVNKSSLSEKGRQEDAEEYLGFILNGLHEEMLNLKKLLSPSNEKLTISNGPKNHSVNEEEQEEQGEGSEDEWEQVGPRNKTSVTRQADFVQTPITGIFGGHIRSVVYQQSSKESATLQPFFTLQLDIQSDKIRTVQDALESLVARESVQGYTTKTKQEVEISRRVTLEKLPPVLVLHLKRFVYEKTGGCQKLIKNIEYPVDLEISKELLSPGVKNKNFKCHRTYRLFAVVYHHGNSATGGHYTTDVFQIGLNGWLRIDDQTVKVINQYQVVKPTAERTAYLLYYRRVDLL
How it was run: as §1

[9] = target: T6, USP15 (UniProt Q9Y4E8)
T6 sequence (whole entry): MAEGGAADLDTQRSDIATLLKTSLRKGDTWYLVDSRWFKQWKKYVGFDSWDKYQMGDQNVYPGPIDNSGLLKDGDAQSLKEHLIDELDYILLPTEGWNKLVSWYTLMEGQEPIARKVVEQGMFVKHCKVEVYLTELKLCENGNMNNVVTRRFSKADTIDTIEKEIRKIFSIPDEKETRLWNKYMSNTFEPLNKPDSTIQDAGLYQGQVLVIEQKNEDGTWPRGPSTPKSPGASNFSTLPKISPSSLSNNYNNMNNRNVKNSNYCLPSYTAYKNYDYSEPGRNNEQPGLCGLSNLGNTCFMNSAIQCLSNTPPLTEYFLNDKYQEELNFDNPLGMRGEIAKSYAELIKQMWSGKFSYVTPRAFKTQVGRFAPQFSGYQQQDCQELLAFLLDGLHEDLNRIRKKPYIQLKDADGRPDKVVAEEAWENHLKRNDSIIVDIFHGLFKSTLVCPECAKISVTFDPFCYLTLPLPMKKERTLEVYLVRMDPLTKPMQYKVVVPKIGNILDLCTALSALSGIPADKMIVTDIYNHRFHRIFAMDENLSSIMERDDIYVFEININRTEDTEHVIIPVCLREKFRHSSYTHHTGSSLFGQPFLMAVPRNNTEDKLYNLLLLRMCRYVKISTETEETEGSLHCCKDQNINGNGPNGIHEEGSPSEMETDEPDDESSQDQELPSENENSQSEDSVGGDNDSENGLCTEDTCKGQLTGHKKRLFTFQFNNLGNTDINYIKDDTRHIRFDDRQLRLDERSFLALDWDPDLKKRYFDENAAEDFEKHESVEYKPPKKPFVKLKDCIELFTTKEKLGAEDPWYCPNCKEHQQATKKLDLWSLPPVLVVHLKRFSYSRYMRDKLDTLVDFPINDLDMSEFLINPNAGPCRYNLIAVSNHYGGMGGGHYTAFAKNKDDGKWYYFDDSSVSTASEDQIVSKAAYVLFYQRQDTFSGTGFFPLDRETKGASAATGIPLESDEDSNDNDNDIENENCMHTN
How it was run: as §1

Measured: log2 ratio of Biotin-Ahx-Ub-VS probe labelling

Cc1n[nH]c(=O)c2c(NC(=O)CCl)oc(C)c12
inactive: [1] 0.111 | [2] -0.365 | [3] 0.175 | [4] 0.0225 | [5] -0.344 | [6] 0.303 | [7] -0.0452 | [8] -0.0909 | [9] -0.014
